# Screens: PubChem, several laboratories
# A selection: hits, their analogues and other compounds. The true share with any hit is near 5.9%.
# PRMT1 inh: inhibitors of human PRMT1; inhibition, % at 2.79 µM; recombinant PRMT1, activity-based probe fluorescence polarization; Q99873; AID 652257; hit rate 1.3% among 370,000;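 active = inhibition above about 21% made by adding two undisclosed values, limit read from the data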
# Target sequence (Q99873 whole entry, looked up): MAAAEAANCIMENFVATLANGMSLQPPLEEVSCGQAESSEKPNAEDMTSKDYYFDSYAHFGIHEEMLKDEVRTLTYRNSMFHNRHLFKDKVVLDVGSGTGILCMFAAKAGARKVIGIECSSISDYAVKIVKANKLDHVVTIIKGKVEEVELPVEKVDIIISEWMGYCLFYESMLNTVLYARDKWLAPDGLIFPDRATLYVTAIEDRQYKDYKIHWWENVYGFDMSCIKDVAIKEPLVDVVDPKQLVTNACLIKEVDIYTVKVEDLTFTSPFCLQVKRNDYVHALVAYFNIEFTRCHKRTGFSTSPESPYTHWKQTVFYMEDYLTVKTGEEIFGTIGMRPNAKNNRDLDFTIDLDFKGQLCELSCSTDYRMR
# LANA-H2A inh: blocks KSHV LANA binding to histone H2A/H2B | inhibition, % (no concentration beside the values) | hit rate 0.6% among 320,000 | cell-free LANA-H2A/H2B peptide, fluorescence polarization; in the data active = inhibition mostly above about 10%, no sharp cut-off; inactive = mostly below about 6.7%
# ALR inh: blocks human ALR sulfhydryl oxidase activity; inhibition, % (no concentration beside the values); purified ALR, DTT oxidation, H2O2 HRP-luminol luminescence; P55789; hit rate 3.8% among 290,000;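 active = mean replicate inhibition above about 79%, with every replicate also reaching it, limit read from the data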
# Target sequence (P55789 whole entry, looked up): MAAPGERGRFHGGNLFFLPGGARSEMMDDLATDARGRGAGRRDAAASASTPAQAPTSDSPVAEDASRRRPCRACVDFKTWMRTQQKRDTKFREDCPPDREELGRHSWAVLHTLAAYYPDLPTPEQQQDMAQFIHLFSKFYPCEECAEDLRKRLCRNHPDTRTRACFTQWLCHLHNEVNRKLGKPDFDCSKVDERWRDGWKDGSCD
# ABHD5 PLIN5 PPI: blocks binding of human ABHD5 to perilipin-5. Q00G26+Q8WTS1. Split G. princeps luciferase complementation, luminescence, 4 h. inhibition, % at 4 µM. hit rate 0.78% among 360,000. AID 602281;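 active = inhibition above the mean inhibition across every tested compound plus 3 SD, cut at about 22% in these data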;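 also: 0% = DMSO only wells and the 100% control is not disclosed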
# rCAG binder: molecules binding r(CAG) RNA repeats; AID 651821; r(CAG) RNA repeat, TO-PRO-1 dye displacement fluorescence; inhibition, % at 3 µM; hit rate 1.3% among 370,000;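 active = inhibition above the plate cutoff, the mean of all test compounds on that plate plus 3 SD, cut at about 35% in these data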;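 also: 0% = DMSO alone and 100% = 100 µM mitoxantrone as full dye displacement; higher means more dye released from RNA so lower well fluorescence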
# Rtt109 Vps75: C. albicans Rtt109 histone acetyltransferase inhibition; Q5AAJ8; purified Rtt109/Vps75, ThioGlo CoA-SH fluorescence, 4 h; inhibition, % at 34.9 µM; hit rate 0.16% among 330,000; AID 540336;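 active = inhibition of at least 50% in every replicate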
# * = called active by the depositor; x = not tested or not shown; + = active, no number.
SMILES,PRMT1 inh,LANA-H2A inh,ALR inh,ABHD5 PLIN5 PPI,rCAG binder,Rtt109 Vps75
COc1cc(C2Nc3ccc4ncccc4c3C3=C2C(=O)CC(C)(C)C3)cc(OC)c1O (centres undefined),11.8,-4.4,5.5,5.9,3.7,14.1
CN(C)c1ccc(/C=C2\SC(N3CCCCC3)=NC2=O)cc1,-10.0,-7.1,99.0*,5.3,-5.5,-7.8
COc1ccc(-c2ccc(S(=O)(=O)n3nc(OC(=O)c4cccs4)cc3N)cc2)cc1,-5.6,-3.6,-6.6,3.1,11.0,5.6
CCCc1cnc(Nc2nc(C(N)Cc3ccc(C(F)(F)F)cc3)cs2)nc1 (centres undefined),-0.3,x,x,-9.5,12.3,x
O=C(OCc1ccccc1)[C@H](Cc1ccccc1)NC(=O)[C@@H]1CC=C[C@@H]2CCN(C3CCCCC3)C(=O)[C@@H]21,-0.3,x,x,x,x,x
COCCCNC(=O)c1ccc2sc(C3=C[C@@H](O)[C@@H](O)[C@@H](CO)O3)nc2c1,12.0,x,x,-1.9,4.5,x
COc1cccc(C2CC(c3ccc(Cl)cc3)n3nc(N)nc3N2)c1 (centres undefined),4.4,+,1.0,0.0,3.6,-11.5
O=C(N=C1SC2CS(=O)(=O)CC2N1c1ccc(F)cc1)C1CC1 (centres undefined),-2.2,16.2*,-15.7,-0.9,1.9,2.6
Cc1ccc(-c2ccnc(=S)[nH]2)cc1,16.1,0.0,99.6*,3.4,2.5,-13.7
CC1Cc2ccccc2N1C(=O)CSc1ccccn1 (centres undefined),1.0,x,x,0.2,-1.3,x
CN(C)c1cccc(/C=C2\CC3(OC(=O)c4ccccc4)CCCN2C3)c1 (centres undefined),2.5,x,x,x,4.7,x
COc1ccc(NC2CCCN(C(=O)c3ccc(C)c(N4CCNC4=O)c3)C2)cc1 (centres undefined),1.5,-8.3,97.9*,-1.9,0.7,10.9
Cc1nn(CCc2nn[nH]n2)c2nc(C(F)(F)F)cc(C(F)(F)F)c12,3.8,-2.3,2.5,2.2,6.1,3.2
COCCSc1nnc(NC(=O)C(C)(C)C)s1,-4.0,43.3*,-1.2,4.4,-1.6,-0.6
N/C(=N\NS(=O)(=O)c1ccccc1Cl)c1ccccn1,-0.4,0.7,82.8*,-7.7,-0.8,-10.5
CC(C)CN(C)Cc1c(C(=O)N2CCc3ccccc3C2)nc2ccc(Cl)cn12,4.9,16.6*,-102.5,5.5,-10.5,23.2
CC(C)C(=O)Nc1nnc(CCN2CCOCC2)s1,1.3,17.6*,-0.6,0.6,-1.8,-1.8
CC(=O)Nc1ccc(NC2CCCCC2NS(=O)(=O)c2ccccc2)cc1 (centres undefined),2.9,0.8,98.9*,-2.2,-2.4,-3.7
Cc1nc2c(=O)n(C)c(=O)[nH]c2n1Cc1ccccc1,-3.0,-3.5,-13.3,-2.3,-1.7,-18.3
Cc1[nH]c2ccccc2c1/C=N/NC(=O)CNC(=O)c1ccco1,0.3,2.7,95.0*,-0.7,1.3,5.3
Cc1cccc(C)c1Nc1c(-c2ccccn2)nc2ccccn12,2.0,-0.1,94.1*,2.1,-7.9,-6.4
C[C@H]1[C@@H](c2ccccc2)Oc2ccc(Cl)cc2S(=O)(=O)N1Cc1ccc(Cl)cc1,-3.8,x,x,x,6.3,x
N#Cc1ccsc1NC(=O)c1ccc2ncsc2c1,21.6*,x,x,-3.4,9.0,x
CCc1nc2c(OCc3c(C)noc3C)cccn2c1N(C=O)Cc1ccccc1,3.4,x,x,6.9,1.2,x
COc1ccc(C(=O)c2ccc(N(C)C)cc2)c(OC)c1,-1.9,-1.5,96.4*,-4.3,-1.5,12.0
SMILES,PRMT1 inh,LANA-H2A inh,ALR inh,ABHD5 PLIN5 PPI,rCAG binder,Rtt109 Vps75
Cc1ccc(N/C=C/C(=O)C(C)(C)C)c(O)c1,x,1.6,83.3*,-0.6,x,30.5
O=C(CSc1ncn[nH]1)Nc1nc(-c2ccccc2)cs1,1.8,-7.5,-5.0,-6.0,7.8,-10.0
CN(C)S(=O)(=O)c1cccc(C(=O)N2CCc3ccccc32)c1,-1.5,-6.5,-11.4,1.9,-5.8,-14.5
COc1ccc(-c2nc(-c3cccs3)c(-c3cccs3)[nH]2)cc1O,-1.6,-8.4,99.4*,-0.2,16.1,-3.6
CCOC(=O)N1CCC(NC(=O)c2ccc3c(c2)N(C)C(=O)/C(=C/c2cccc(OC)c2)S3)CC1,-1.6,0.5,-0.7,-6.8,0.3,-6.6
Cc1ccc(-n2c(=S)[nH]c3c(oc4ccccc43)c2=O)cc1,15.1,-1.2,52.0,-2.5,2.6,-2.0
CC(C)OC(=O)C(=O)NNc1ccccc1,0.6,-3.3,100.5*,2.2,0.8,x
CCn1c(=O)c(C(=O)NNC(=O)c2ccccc2Br)c(O)c2ccccc21,-1.9,26.6*,x,-8.0,7.5,-7.4
COc1ccc(C(=O)Nc2ccc3c(c2)nc2n3CCSC2)cc1,4.3,-0.8,99.4*,0.1,1.9,2.5
CC1(C(=O)NS(=O)(=O)C2CC2)CCN(C(=O)c2c(F)cccc2F)C1 (centres undefined),2.6,x,x,-2.2,1.1,x
CCCC1=NN2C(=N)/C(=C\c3cc(C)n(Cc4ccccc4)c3C)C(=O)N=C2S1,-1.8,-0.1,6.0,-30.6,16.5,2.6
CCOCCC(=O)Nc1ccc2c(c1)c(=O)n(C)n2C/C=C/c1ccccc1,0.1,x,x,-5.6,0.5,x
Cc1ccc(S(=O)(=O)N2CCCCC2)cc1NC(=O)CCc1nc2ccccc2c(=O)[nH]1,21.7*,-2.7,-56.4,-11.9,14.7,-0.1
Fc1ccc(NC(=S)N2CCCc3ccccc32)cc1,-2.6,-4.1,88.9*,-3.8,2.4,4.5
CCn1nc(NS(=O)(=O)c2cccc3nonc23)c2cc3ccc(C)cc3nc21,x,-2.1,91.4*,-2.6,x,6.6
O=C1CC(NNc2ccccc2)C(=O)N1c1ccccc1 (centres undefined),1.4,-3.0,99.7*,0.3,10.7,-1.2
Cc1ccc(Cc2c(-c3cccc(Cl)c3)nc3ccc(Br)cn23)cc1,1.1,x,x,-4.6,43.9*,x
CC(C)CN(C(=O)c1ccc(N2CCCC2=O)cc1)c1c(N)n(Cc2ccccc2)c(=O)[nH]c1=O,-0.5,26.0*,3.8,2.3,3.2,-4.6
COC(=O)[C@]12C[C@H](CC(=O)N3CCN(C(=O)C4CC4)CC3)C(=O)N(CCC3=CCCCC3)C1=C[C@H](C(C)(C)C)O[C@@H]2C,-2.7,x,x,x,2.3,x
O=C(Nc1ccncc1)c1cc(C2CCCCN2C(=O)CCCc2ccccc2)on1 (centres undefined),-1.9,x,x,-1.9,1.9,x
CC(Sc1nc(N)cc(=O)[nH]1)C(=O)Nc1sc2c(c1C#N)CCCC2 (centres undefined),-3.4,10.0,92.2*,-1.9,14.9,-5.2
